Experimental data from PubChem BioAssay (NCATS).
Results filed as inconclusive are left out. Values without a mark were called inactive. The source made the active and inactive calls. Calls come from the whole dose curve; as a rule, active = well fitted inhibition curve with a large enough effect; inconclusive = small, poorly fitted or top-dose-only effect; inactive = flat fitted curve, though single readings scatter.

Each compound was assayed on NIH3T3 (assay: Cytotoxic Profiling of Annotated Libraries Using Quantitative High-Throughput Screening (AID 1296008; note: potency is the fitted concentration of half-maximal effect)). Settings: Five cell lines viability, CellTiter-Glo ATP luminescence, 48-72 h; max response: hits give low values.
Outline: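 Cells exposed to compounds for 48 or 72 hr at 37 degrees Celsius. Viability read as ATP-coupled luminescence with CellTiter-Glo after 10 min at room temperature.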
% is set by controls: 0 for no effect and ±100 for the full control effect.
Note: nearly all actives have a fitted effect of over 60% in size.

| SMILES | outcome | max response | Potency |
| --- | --- | --- | --- |
| O=C(O)Cc1cc(I)c(Oc2ccc(O)c(I)c2)c(I)c1 | inactive | – | – |
| O=C1c2ccccc2C(=O)c2c1ccc(O)c2O | – | -5.2% | – |
| CC(=O)Nc1ccc(NC(=S)NC(=O)c2ccc(C(C)(C)C)cc2)cc1 | – | – | 16.4 µM (active) |
| CCN(CC)CCOCCOC(=O)C(CC)(CC)c1ccccc1 | – | 0.0854% | – |
| CC(C)(C)c1ccc(CN2CCN(C(c3ccccc3)c3ccc(Cl)cc3)CC2)cc1 (stereo not given) | inactive | – | – |
| Nc1ccc(N=Nc2ccccc2)c(N)n1 | – | -0.826% | – |
| C[C@]12CC[C@@H]3c4ccc(OC(=O)c5ccccc5)cc4CC[C@H]3[C@@H]1CC[C@@H]2O | inactive | – | – |
| COc1ccc2nc(NC(=O)Nc3ccccc3)sc2c1 | – | -17.1% | – |
| O=C(OCc1ccccc1)c1ccc(O)cc1 | – | 0.27% | – |
| C/C(=C\C(=O)OCCCCCCCCC(=O)O)C[C@@H]1OC[C@H](C[C@@H]2O[C@H]2[C@@H](C)[C@H](C)O)[C@@H](O)[C@H]1O | – | -3.66% | – |
| CC1CC(OC(=O)C(O)c2ccccc2)CC(C)(C)C1 (stereo not given) | – | 2.78% | – |

The compounds below were run on HACAT (assay: qHTS assay to identify novel small-molecules to repurpose for Merkel cell carcinoma treatment (AID 1296009)). Settings: MCC and control cell lines, CellTiter-Glo viability, 72 h; at 44.8 µM (top of the series).
Outline: (§1)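 Cells were treated for 72 hr at 37 degree celsius with compounds in 8- or 11-point dose response. Viability was read by CellTiter-Glo luminescence, normalized to no-cell (cytotoxicity) and DMSO controls.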

| SMILES | outcome |
| --- | --- |
| CC(=O)Oc1cccc2c1C(=O)c1c(OC(C)=O)cc(C(=O)O)cc1C2=O | inactive |
| O=C(O)Cc1cc(I)c(Oc2ccc(O)c(I)c2)c(I)c1 | inactive |
| CN(C)CCCSc1ccccc1NC(=O)/C=C/c1ccccc1 | inactive |
| CCN(CC)CCOCCOC(=O)C(CC)(CC)c1ccccc1 | inactive |
| C=C1CC[C@H](O)CC1=C/C=C1\CCC[C@]2(C)[C@@H]([C@H](C)/C=C/[C@H](C)C(C)C)CC[C@@H]12 | inactive |
| CC(C)(C)c1ccc(CN2CCN(C(c3ccccc3)c3ccc(Cl)cc3)CC2)cc1 (stereo not given) | inactive |
| COc1ccc2nc(NC(=O)Nc3ccccc3)sc2c1 | inactive |
| CC1CC(OC(=O)C(O)c2ccccc2)CC(C)(C)C1 (stereo not given) | inactive |

What follows are compounds tested on MCC-13 in the same assay as above. Settings: MCC and control cell lines, CellTiter-Glo viability, 72 h; series mostly up to 46 µM; activity change, negative = cytotoxicity: at the top concentration.
Outline: as §1

| SMILES | activity change, negative = cytotoxicity |
| --- | --- |
| Oc1ccc(/C=C/c2cc(O)cc(O)c2)cc1 | -0.156% |
| CC(=O)Oc1cccc2c1C(=O)c1c(OC(C)=O)cc(C(=O)O)cc1C2=O | -9.07% |
| O=C1c2ccccc2C(=O)c2c1ccc(O)c2O | -9.07% |
| CN(C)CCCSc1ccccc1NC(=O)/C=C/c1ccccc1 | -4.1% |
| Nc1ccc(N=Nc2ccccc2)c(N)n1 | -7.54% |
| COc1ccc2nc(NC(=O)Nc3ccccc3)sc2c1 | -13.1% |
| O=C(OCc1ccccc1)c1ccc(O)cc1 | 13.8% |

What follows are compounds tested on MCC-26 in the same assay as above. Settings: MCC and control cell lines, CellTiter-Glo viability, 72 h; series mostly up to 46 µM; activity change, negative = cytotoxicity: at the top concentration.
Outline: as §1

| SMILES | activity change, negative = cytotoxicity |
| --- | --- |
| Oc1ccc(/C=C/c2cc(O)cc(O)c2)cc1 | -11.1% |
| CC(=O)Oc1cccc2c1C(=O)c1c(OC(C)=O)cc(C(=O)O)cc1C2=O | -15.8% |
| O=C1c2ccccc2C(=O)c2c1ccc(O)c2O | -11.4% |
| CN(C)CCCSc1ccccc1NC(=O)/C=C/c1ccccc1 | -15.5% |
| Nc1ccc(N=Nc2ccccc2)c(N)n1 | 4.03% |
| COc1ccc2nc(NC(=O)Nc3ccccc3)sc2c1 | -8.72% |
| O=C(OCc1ccccc1)c1ccc(O)cc1 | 8.65% |

These compounds were tested on MKL-1 in the same assay as above. Settings: MCC and control cell lines, CellTiter-Glo viability, 72 h; series mostly up to 46 µM; activity change, negative = cytotoxicity: at the top concentration.
Outline: as §1

| SMILES | activity change, negative = cytotoxicity |
| --- | --- |
| Oc1ccc(/C=C/c2cc(O)cc(O)c2)cc1 | -6.5% |
| CC(=O)Oc1cccc2c1C(=O)c1c(OC(C)=O)cc(C(=O)O)cc1C2=O | -20.5% |
| O=C1c2ccccc2C(=O)c2c1ccc(O)c2O | -11.7% |
| CN(C)CCCSc1ccccc1NC(=O)/C=C/c1ccccc1 | 0.356% |
| Nc1ccc(N=Nc2ccccc2)c(N)n1 | 0.553% |
| COc1ccc2nc(NC(=O)Nc3ccccc3)sc2c1 | -3.98% |
| O=C(OCc1ccccc1)c1ccc(O)cc1 | -2.83% |
